24 molecules from PubChem BioAssay (NCATS) can be followed below.

The structures appear in SMILES notation. Records with an inconclusive call do not appear. Values without a mark were called inactive. Calls of active or inactive are those of the source. Calls follow the shape of the dose curve; as a rule, active = well fitted curve in the direction sought with a large enough effect; inconclusive = small, poorly fitted or top-dose-only effect, or another doubt; inactive = no such curve, though single readings can be large; an effect the other way counts as inactive or inconclusive.

The nature of assay [1]: P-glycoprotein substrates identified in KB-8-5-11 adenocarcinoma cell line, qHTS therapeutic library screen (AID 1346987). Also: nearly all actives have a fitted effect of over 65% in size. As to activity change, negative = cytotoxicity: series mostly up to about 44 µM. The method in brief: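 KB-8-5-11: colchicine-selected sub-line of KB-3-1 over-expressing P-gp; assay medium lacked colchicine. 72 h drug exposure at 37 degree C, CellTiter-Glo.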
(In general: Quantitative high-throughput screening tests each substance at several concentrations.)

Assay [2] concerns Zika virus NS2B-NS3 protease (unlinked complex). In words: Primary screen GU Rhodamine qHTS for Zika virus inhibitors: Unlinked NS2B-NS3 protease assay (AID 1347159). Also: nearly all actives have a fitted effect of over 60% in size. Also: potency is read from the fitted curve at half-maximal effect. The method in brief:
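Noncovalent NS2B hydrophilic domain–NS3 protease domain complex (25 nM) preincubated 15 min at room temperature with compounds (up to 114 microM) in 10 mM Tris-HCl pH 8.0, 0.01% Tween 20; 1.5 microM Rhodamine110 substrate added, fluorescence change over 15 min fitted to Hill equation.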

Assay [3] has as its system Zika virus NS2B-NS3 protease (linked construct). Nature of the assay: Primary screen NINDS Rhodamine qHTS for Zika virus inhibitors (AID 1347160). Also: nearly all actives have a fitted effect of over 55% in size. In a few lines:
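Purified linked NS2B-NS3 protease (NS2B hydrophilic domain joined to NS3 protease by flexible linker), 25 nM in 10 mM Tris-HCl pH 8.0, 0.01% Tween 20. Compounds titrated, 15 min preincubation at room temperature; 1.5 microM Rhodamine110 substrate, FITC fluorescence change over 15 min.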
% is scaled to controls: 0 for no effect and ±100 for the full control effect.

As to `COC(=O)/C=C/c1ccc(O[C@@H]2O[C@H](CO)[C@@H](O)[C@H](O)[C@H]2O)cc1`, the Potency entry in assay [1], in assay [2] and in assay [3] was “inactive” each time.
On to `C[C@@H]1O[C@@H](O[C@H]2[C@H](OC(=O)[C@]34CCC(C)(C)C[C@H]3C3=CCC5[C@@]6(C)CC[C@H](O[C@@H]7O[C@H](CO[C@@H]8OC[C@H](O)[C@H](O)[C@H]8O[C@@H]8OC[C@@H](O)[C@H](O)[C@H]8O)[C@@H](O)[C@H](O)[C@H]7O)C(C)(C)C6CC[C@@]5(C)[C@]3(C)C[C@H]4O)O[C@H](CO)[C@@H](O)[C@@H]2O)[C@H](O[C@@H]2O[C@H](CO)[C@@H](O)[C@H](O)[C@H]2O)[C@H](O)[C@H]1O[C@@H]1OC[C@@H](O)[C@H](O[C@@H]2OC[C@@H](O)[C@H](O)[C@H]2O)[C@H]1O` (some centres not stated), for which, in assay [1], the activity change, negative = cytotoxicity was 9.58% [at 5.11 µM]. For the same molecule, the activity change, negative = inhibition in assay [2] was 2.96% [at 19.1 µM]. Besides, the Potency result in assay [3] was “inactive”.
For `C=CC(C)(O)CC/C=C(\C)C1CC=C(C)C(=O)O1` (configuration not stated), the Potency entry in assay [1], in assay [2] and in assay [3] was “inactive” throughout.
In the case of `CC1(C)CC[C@]2(C(=O)OC3OC(CO)C(O)C(O)C3O)CC[C@]3(C)C(=CCC4[C@@]5(C)C[C@@H](O)[C@H](OC6OC(C(=O)O)C(O)C(O)C6O)C(C)(C)C5CC[C@]43C)[C@@H]2C1` (some centres not stated), the activity change, negative = cytotoxicity in assay [1] was 8.55% [at 9.29 µM]. Further, the Potency result in assay [2] and in assay [3] was “inactive” in each case.
With `CC1(C)O[C@H]2CC(=O)OC[C@@]23C1=C(O)C(=O)[C@]1(C)C3CC[C@@]2(C)[C@H](c3ccoc3)OC(=O)[C@H]3O[C@]321` (some centres not stated), the Potency result in assay [1], in assay [2] and in assay [3] was “inactive” throughout.
As to `CC1OC(O[C@@H]2[C@@H](O)[C@H](OC(=O)[C@]34CCC(C)(C)C[C@H]3C3=CCC5[C@@]6(C)CC[C@H](O[C@@H]7O[C@H](C(=O)O)[C@@H](O)[C@H](O[C@@H]8OC[C@@H](O)[C@H](O)[C@H]8O)[C@H]7O[C@@H]7O[C@H](CO)[C@H](O)[C@H](O)[C@H]7O)[C@@](C)(C=O)C6CC[C@@]5(C)[C@]3(C)C[C@H]4O)O[C@H](C)[C@@H]2OC2OC(C)C(OC3OCC(O)C(O)C3O)C(O)C2O)C(O)C(O)C1O` (some centres not stated), in assay [1], the outcome was “inactive [at 9.29 µM]”. Further, in assay [2], the activity change, negative = inhibition was 7.56% [at 19.1 µM]. For the same molecule, the Potency result in assay [3] is “inactive”.
As to `CCC(C)C(=O)O[C@H]1[C@@H](O[C@H]2O[C@H](CO)[C@@H](O)[C@H](O)[C@H]2O)O[C@H](CO)[C@@H](O)[C@@H]1O` (some centres not stated), the Potency entry in assay [1], in assay [2] and in assay [3] was “inactive” in each case.
Regarding `CCC/C=C1\OC(=O)C2=C1CCC(O)C2O` (configuration not stated), the Potency result in assay [1], in assay [2] and in assay [3] was “inactive” in each case.
On to `CC(C)(O)/C=C/C(=O)[C@](C)(O)[C@H]1[C@H](O)C[C@@]2(C)[C@@H]3CC=C4[C@@H](C=C(O[C@@H]5O[C@H](CO)[C@@H](O)[C@H](O)[C@H]5O)C(=O)C4(C)C)[C@]3(C)C(=O)C[C@]12C`, for which the Potency entry in assay [1], in assay [2] and in assay [3] was “inactive” in each case.
In the case of `COc1c(O[C@@H]2O[C@H](CO)[C@@H](O)[C@H](O)[C@H]2O)c(CCC(=O)O)cc2ccoc12`, the Potency result in assay [1], in assay [2] and in assay [3] was “inactive” each time.
As to `CNc1nc(Nc2cn(C(C)(C)C#N)nc2C)ncc1C(F)(F)F`, the Potency result in assay [1], in assay [2] and in assay [3] was “inactive” in each case.
`CC(=O)O[C@@H]1C[C@@H](C)[C@](O)(CCC2=CC(=O)OC2)[C@@]2(C)CCCC(C)(C)C12` (some centres not stated): the Potency entry in assay [1], in assay [2] and in assay [3] was “inactive” throughout.
Turning to `COc1cc([C@H]2OC[C@](O)(Cc3ccc(O[C@@H]4O[C@H](CO)[C@@H](O)[C@H](O)[C@H]4O)c(OC)c3)[C@@H]2CO)ccc1O`, the Potency result in assay [1], in assay [2] and in assay [3] was “inactive” throughout.
Consider `CCC(C)C(N)C(=O)NCCN1CCOCC1` (configuration not stated), for which the Potency result in assay [1], in assay [2] and in assay [3] was “inactive” throughout.
In the case of `CC1CCC2(NC1)OC1C(O)C3C4CCC5CC(O[C@@H]6O[C@H](CO)[C@@H](O)[C@H](O)[C@H]6O[C@@H]6O[C@@H](C)[C@H](O)[C@@H](O)[C@H]6O)CCC5(C)C4CCC3(C)C1C2C` (some centres not stated), the Potency entry in assay [1], in assay [2] and in assay [3] was “inactive” each time.
Turning to `CC(O)C1CCC2C3CCC4CC(OC5OC(C(=O)O)C(O)C(O)C5O)CCC4(C)C3CCC12C` (configuration not stated), the Potency entry in assay [1], in assay [2] and in assay [3] was “inactive” in each case.
On to `C/C=C/C1OC2=C(C(=O)OC2(C)O)C(O)C1O` (configuration not stated), for which the Potency entry in assay [1], in assay [2] and in assay [3] was “inactive” each time.
Consider `COc1cc(C(C)=O)ccc1O[C@@H]1O[C@H](CO)[C@@H](O)[C@H](O)[C@H]1O`, for which the Potency entry in assay [1], in assay [2] and in assay [3] was “inactive” throughout.
Turning to `CC(C)/C=C1/NC(=O)C(C(C)C)n2c1nc1c(O)cccc1c2=O` (configuration not stated), the Potency entry in assay [1], in assay [2] and in assay [3] was “inactive” throughout.
In the case of `CC1=CCC[C@@H]2[C@@](C)(CCc3ccoc3)[C@H](C(=O)O)CC[C@@]12C`, the Potency entry in assay [1] and in assay [3] was “inactive” throughout. For the same molecule, the Potency in assay [2] was 31.6 µM (active).
In the case of `CC(C)(O)[C@@H]1CC[C@]2(CO)[C@@H](O)CC[C@](C)(O)[C@H]2[C@@H]1O[C@@H]1O[C@H](CO)[C@@H](O)[C@H](O)[C@H]1O`, the Potency entry in assay [1], in assay [2] and in assay [3] was “inactive” throughout.
As for `CC1OC(O[C@H]2CC[C@@]3(C)C(CC[C@]4(C)C3CC=C3C5CC(C)(C)CC[C@]5(C(=O)OC5OC(CO)C(OC6OCC(OC7OCC(O)C(O)C7O)C(O)C6O)C(O)C5O)CC[C@]34C)C2(C)C)C(O)C(O)C1OC1OC(CO)C(O)C(OC2OC(CO)C(O)C(O)C2O)C1O` (some centres not stated), the outcome is “inactive [at 9.29 µM]” in assay [1] and “inactive [at 10.7 µM]” in assay [3]. Moreover, the activity change, negative = inhibition in assay [2] was 1.81% [at 19.1 µM].
For `COc1cc(CO)ccc1O[C@@H]1O[C@H](CO)[C@@H](O)[C@H](O)[C@H]1O`, the Potency result in assay [1], in assay [2] and in assay [3] was “inactive” each time.
For the molecule `CCCC/C=C\CCCCCc1cc(=O)c2ccccc2n1C`, the Potency entry in assay [1], in assay [2] and in assay [3] was “inactive” each time.
